hcDAF-12 act – H. contortus DAF-12 activation, primary screen. activation, % at 6.8 µM. hit rate 1.4% among 370,000. HEK293 hcDAF-12 lit1-tk-luc reporter, luminescence; 0% DMSO, 100% Δ7-dafachronic acid;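 active = activation above the mean of all tested compounds plus 3 SD, cut at about 5.5% in these data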;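 also: 100% = response to 3 µM Δ7-dafachronic acid high control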
DAX1 inh-1 – inhibitors of DAX1 repression of SF-1 activated StAR promoter; HEK293T StAR-luciferase reporter, SF-1/DAX-1 repression relief; inhibition, % at 6.8 µM; hit rate 1.1% among 370,000;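 active = inhibition above the mean over all tested compounds plus 3 SD, cut at about 3.6% in these data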;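 also: 0% = DAX-1 cells with DMSO and 100% = cells lacking DAX-1 with DMSO; higher inhibition means more luminescence from relief of DAX-1 repression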
hgDAF12 agonist – agonists of H. glycines DAF-12 nuclear receptor; HEK293 GAL4-hgDAF12 UAS-luciferase reporter, agonist luminescence; normalized to butyrate control; activation, % at 6.8 µM; hit rate 1.8% among 370,000; AID 687014;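 active = activation above a cutoff set at the mean of all screened compounds plus 3 SD, cut at about 10% in these data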;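 also: 0% = DMSO wells and 100% = sodium butyrate wells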
DAX1 inh-2 – inhibitors of human orphan nuclear receptor DAX1 (NR0B1); P51843; HEK293 Gal4-DAX1 luciferase reporter, luminescence; inhibition, % at 6.75 µM; hit rate 0.99% among 340,000;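 active = inhibition above the mean over all tested compounds plus 3 SD, cut at about 4.2% in these data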;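 also: 0% = DAX1-transfected cells with DMSO and 100% = empty-vector control cells with DMSO; inhibition shows as a rise in luminescence from relieved DAX1 repression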
Target sequence (P51843 207-470 limits assumed): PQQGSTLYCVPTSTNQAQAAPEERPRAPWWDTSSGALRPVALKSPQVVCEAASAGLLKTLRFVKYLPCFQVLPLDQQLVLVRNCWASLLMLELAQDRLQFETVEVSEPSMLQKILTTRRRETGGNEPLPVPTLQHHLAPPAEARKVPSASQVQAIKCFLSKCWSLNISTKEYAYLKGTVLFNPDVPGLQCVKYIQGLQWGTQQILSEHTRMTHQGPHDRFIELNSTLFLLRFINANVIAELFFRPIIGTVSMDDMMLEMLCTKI
SMARCA2 activ – SMARCA2 function activation, primary screen. MG213 cells, MMTV-luciferase reporter, dexamethasone, overnight. activation, % at 9.1 µM. hit rate 1% among 370,000. AID 652017; in the data active = activation above about 7.8%;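 also: 0% = vehicle wells and 100% = reference activator wells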
ssDAF-12 act – activators of S. stercoralis DAF-12 nuclear receptor; HEK293 ssDAF-12/GRIP1 lit1-tk-luc reporter, luminescence; % of 3 µM dafachronic acid response; activation, % at 6.8 µM; hit rate 1% among 370,000;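 active = activation above the mean over all tested compounds plus 3 SD, cut at about 0.9% in these data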;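 also: 0% = DMSO-only wells and 100% = 3 µM delta7-dafachronic acid wells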
An asterisk follows results filed as active; x = no result given. Only some compounds are listed: those with a hit (about 4.8% of all), similar ones and a draw of the others.

SMILES	hcDAF-12 act	DAX1 inh-1	hgDAF12 agonist	DAX1 inh-2	SMARCA2 activ	ssDAF-12 act
COc1ccc(-c2nnc(SCc3ccccc3F)o2)cc1	6.4*	4.4*	11.8*	1.4	6.6	0.7
COc1cc(-c2cnc3c(NC=O)cc(-c4ccccc4)cn23)cc(OC)c1OC	-2.9	4.2*	-2.9	x	-2.1	-1.8
CCOc1ccc(-c2cc(C(=O)O)c3ccccc3n2)cc1	4.8	2.9	10.7*	-0.7	5.6	0.2
Cc1ccc(-c2nc3cc(C)c(Br)c(C)n3c2Cc2ccccc2)cc1	5.6*	0.9	9.6	x	6.4	0.5
Cc1sc2c(c1C)CN(Cc1ccncc1)CN2C(=O)c1ccco1	2.7	0.7	4.8	1.2	1.5	-1.1
Cc1cc(NC(=O)C2CC2)n(-c2nc3ccccc3s2)n1	5.6*	-0.7	10.1	0.0	3.6	-0.1
CCOC(=O)CN1C(=O)S/C(=C/c2ccc(O)c([N+](=O)[O-])c2)C1=O	1.3	-0.7	-0.6	5.9*	-4.8	-1.9
COC(=O)C1(Cc2ccc(O)cc2)OC(=O)C(O)=C1c1ccc(O)cc1 (stereo not drawn)	0.2	0.9	0.3	7.4*	1.5	-0.9
CCN(CC)C(=O)CCCSc1nnc(Nc2ccccc2F)s1	2.1	1.5	12.7*	-0.2	7.7	-0.8
O=C(NC(=S)N(CCO)Cc1ccccc1)c1ccc(S(=O)(=O)N2CCCC2)cc1	-0.1	-0.3	3.2	0.5	-2.1	2.0*
O=[N+]([O-])c1ccccc1N=NNc1ccccc1	3.2	0.2	2.7	0.1	0.2	1.6*
CC(=O)c1ccc(N(CC(=O)NC2CCCC2)C(=O)CCC(=O)Nc2cc(C)on2)cc1	-0.8	-0.1	-3.3	2.2	-0.9	-1.1
O=C(N/N=C/c1c[nH]c2ccccc12)c1[nH]c2ccc(Br)cc2c1-c1ccccc1	4.4	1.9	-2.0	1.4	0.2	1.4*
O=C(Nc1ccc2c(c1)OCO2)c1c(Cl)nc2sccn12	5.9*	1.9	8.8	3.4	5.2	-0.2
CCOc1ccc(CCN2CN(CC)CNC2=S)cc1OCC	-2.0	0.2	-1.1	4.9*	2.5	-0.5
CCOC(=O)C1CCCN(C(=O)c2ccc(-c3ccccc3Cl)o2)C1 (stereo not drawn)	0.2	4.3*	7.4	-0.1	6.9	0.4
CCCc1c(C(=O)Nc2ccc(OC)cc2)cnn1-c1ccccc1	2.2	0.1	3.2	6.3*	-2.1	-0.1
Cc1cc(C)cc(Cn2c3ccc(NC(=O)NCCc4cccs4)cc3c(=O)n2C)c1	-2.3	-0.5	-1.9	x	-2.8	-0.1
Cc1cc2nc(-c3ccc(Cl)cc3)c(CC(C)(C)C)n2c(C)c1Br	1.6	-2.1	4.2	x	3.7	0.5
c1ccc(-c2nnc(-c3ccccc3)c(-c3c[nH]c4ccccc34)n2)cc1	0.6	0.4	0.2	1.4	2.5	-0.2
CCCCCCCCS(=O)C1CS(=O)(=O)CC1O (stereo not drawn)	0.0	0.0	0.0	4.7*	-2.3	-1.8
O=[N+]([O-])c1ccccc1N/N=C/c1ccccc1	2.2	0.4	6.2	0.6	1.9	-0.1
O=C(/C=C/c1c(F)cccc1Cl)Nc1ncccn1	5.0	2.1	6.1	4.6*	2.7	-0.3
Cc1sc2nc(SCC(=O)Nc3cccc(C(=O)O)c3)[nH]c(=O)c2c1C	-0.8	-1.4	0.8	-0.3	-1.3	-0.2
COc1ccc(NC(=O)[C@@H]2CCCN2S(=O)(=O)c2cccc3cccnc23)cc1	-2.2	0.5	-1.1	0.3	0.9	-1.1
SMILES	hcDAF-12 act	DAX1 inh-1	hgDAF12 agonist	DAX1 inh-2	SMARCA2 activ	ssDAF-12 act
COc1ccc(C2N(c3ccc(F)cc3)C(=O)C3CCCN32)cc1 (stereo not drawn)	0.1	1.3	4.3	5.2*	-0.5	-1.1
Oc1[nH]c2ccccc2c1N=Nc1ccccn1	3.2	1.9	9.1	1.6	-0.7	0.8
CCCCN(CCCC)S(=O)(=O)c1ccc(C(=O)Nc2nnc(CSC)o2)cc1	-0.6	0.2	-1.8	4.2*	-3.9	-0.2
COC(=O)/C(=C/c1cn(C(C)=O)c2ccccc12)[N+](=O)[O-]	5.7*	0.0	4.2	x	0.6	-0.3
O=C(NNc1nc2c(F)cccc2s1)c1ccccc1	2.6	-0.6	1.9	10.2*	-3.5	0.0
COc1ccc(NC(=O)CSc2n[nH]c(-c3ccncc3)n2)cc1Cl	1.4	0.7	0.9	0.0	-0.7	-0.6
COc1ccc(/C=N/N2CCN(c3ccc(Cl)cc3)CC2)cc1O	-3.0	-0.8	-0.3	-1.7	-1.8	-1.6
C/C(CC(=O)Nc1cc(Cl)ccc1C)=N\NC(=O)C(=O)N1CCCC1	-1.6	-0.2	-1.6	0.2	1.2	-0.8
COc1ccc(CNC(=O)C(=O)c2cn(CC(=O)N3CCOCC3)c3ccccc23)cc1	-0.6	0.1	0.8	1.3	3.5	-0.2
CC(=O)c1ccc(OCc2nnn(CC(=O)NS(=O)(=O)Cc3ccccc3)c2-c2ccccc2)cc1	-0.1	0.9	0.1	x	-5.8	-1.3
NC(=O)c1cc2ccccc2o/c1=N/NC(=O)c1cccs1	0.2	-1.7	3.2	1.1	-0.3	-0.8
O=C(C1CCN(S(=O)(=O)c2cc(Cl)ccc2Cl)CC1)N1CCOCC1	-1.2	0.0	0.4	-0.5	1.5	-1.0
NC(=O)CSc1nnc(Cn2cnc3ccccc32)o1	-0.8	0.0	-1.9	4.2*	1.7	-0.9
CCNC(=S)NNC(=O)c1ccccc1OC(F)F	0.0	0.2	0.8	0.2	-4.3	-0.5
Cc1ccc2c(c1)Oc1ccc([N+](=O)[O-])cc1C(=O)N2	6.1*	-0.5	2.4	-0.9	-1.0	0.1
CC1(C)Cc2c(sc3nc(C4CC4)n(N)c(=O)c23)CO1	-1.6	0.2	-0.7	7.6*	0.8	-1.9
N#Cc1ccc(-c2nc3ccc(Br)cn3c2Cc2ccsc2)cc1	-0.9	0.7	4.6	x	0.6	-1.2
O=C(COc1ccc(Cl)cc1Cl)Nc1ccc(C(=O)Nc2ccccc2C(=O)O)cc1	2.2	4.3*	0.4	0.2	1.9	-0.4
O=C(Nc1ncc(Cc2ccc(SC(F)F)cc2)s1)c1ccccc1	1.4	-0.7	1.9	0.6	-0.5	-1.3
COc1cc(/C=C/C(=O)O)cc(S(=O)(=O)N2CCc3ccccc32)c1OC	2.1	-0.7	0.8	-1.6	5.4	2.3*
COC(=O)c1cc(=O)n(Cc2cccs2)c(=Nc2ccccc2)s1	-1.2	-1.0	-0.3	4.3*	2.5	-0.8
Cc1noc(C)c1NC(=O)N(C)C[C@H]1OCCCC[C@@H](C)Oc2ccc(NC(=O)Nc3ccc(F)cc3)cc2C(=O)N([C@@H](C)CO)C[C@H]1C	-0.8	0.5	-0.6	5.1*	-5.1	-1.8
Cc1nc(C(F)(F)F)ccc1C(=O)N1CCC(C)(C(=O)NS(=O)(=O)C2CC2)C1 (stereo not drawn)	-1.5	-0.6	1.1	x	-0.7	-1.1
O=c1c(-c2cc3ccccc3[nH]2)nc2ccccc2n1C(CCc1ccccc1)c1nc2ccccc2[nH]1 (stereo not drawn)	0.9	3.4	3.9	x	1.4	0.2
COC(=O)c1cc(=O)n(Cc2ccc(F)cc2)c(=Nc2ccccc2)s1	-2.0	0.4	-2.6	0.4	-4.3	-1.3
